According to the supplement of paper PMC10338343:
± gives the standard deviation.

Tests used:
[1] = system: MILI (PIWIL2) piRISC loaded with piRNA #1 (26 nt); assay: pre-steady-state target cleavage rate (min^-1); guide: piRNA #1 5'p-UGAGGUAGUAGGUUGUAUAGUAUCCA; higher = faster piRNA-guided slicing of the target; conditions: auxiliary factor: 500 nM mouse GTSF1;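 further: 1 nM active piRISC with 0.1 nM target library at 33 °C single turnover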
Outline: (§1)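 Active affinity-purified piRISC carrying one synthetic guide (1 nM) was mixed with a transcribed, DNA-blocked target RNA library […] in HEPES–potassium acetate buffer at 33 °C for 0–8 or 0–960 min, with or without 500 nM GTSF1 partner protein. Uncleaved targets were then sequenced and normalised to depth and to weakly complementary targets. Three trials were pooled, and k3 was capped at 0.0001 min^-1. A burst-and-steady-state fit was applied to obtain the pre-steady-state cleavage rate.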

[2] = system: EfPiwi piRISC loaded with piRNA #1 (26 nt); assay: pre-steady-state target cleavage rate (min^-1); auxiliary factor: 500 nM Ephydatia muelleri Gtsf1; guide: piRNA #1 5'p-UGAGGUAGUAGGUUGUAUAGUAUCCA; MIWI and MILI are mouse PIWI proteins and EfPiwi is from a freshwater sponge; tags in brackets are library labels; higher = faster piRNA-guided slicing of the target
Outline: as §1

GGAGACCUUAGUAUAGAACCUACUACCUCA
pre-steady-state target cleavage rate [1]: 0.0876 ± 0.013

GGAGACCAUUCUAUAGAACCUACUACCUCA
pre-steady-state target cleavage rate [1]: 0.116 ± 0.015

GGAGACCUAACUUAACAACCUACUACCUCA
pre-steady-state target cleavage rate [1]: 0.0309 ± 0.012

GGAGACCUAUGAUAUGAACCUACCUACCUCA
pre-steady-state target cleavage rate [1]: < 0.0001

GGAGACCUAUGUCUACAACCUACUACCUCA
pre-steady-state target cleavage rate [1]: 0.0245 ± 0.004

GGAGACCUUACUAAACAACCUACUACGUCA
pre-steady-state target cleavage rate [1]: 0.0571 ± 0.01

GGAGACCUUUCUAUACAACCUACUUCCUCA
pre-steady-state target cleavage rate [1]: 0.0321 ± 0.0062

GGAGACCUAUGUAAACAACCUAGUACCUCA
pre-steady-state target cleavage rate [1]: 0.00454 ± 0.0024

GGAGACCUAUGAUAACAACUUACUACCUCA
pre-steady-state target cleavage rate [1]: 0.00545 ± 0.0023

GGAGACCUAUGAUUACAACCUACCACCUCA
pre-steady-state target cleavage rate [1]: 0.00484 ± 0.0035

GGAGACCUUACUAUACAAGCUACUUCCUCA
pre-steady-state target cleavage rate [1]: 0.149 ± 0.021

GGAGACCUAUCUUUACAACCUACUAGCUCA
pre-steady-state target cleavage rate [1]: 0.0374 ± 0.0091

GGAGACCUAACUAUACAAGCUACUAGCUCA
pre-steady-state target cleavage rate [1]: 0.159 ± 0.042

GGAGACCAUACUAUACAAGCUACUACCACA
pre-steady-state target cleavage rate [1]: 0.32 ± 0.02

GGAGACCUUACUAUACAACCUACUAACUCA
pre-steady-state target cleavage rate [1]: 0.0948 ± 0.017

GGAGACCUUACUAAACAACCUACAACCUCA
pre-steady-state target cleavage rate [1]: 0.178 ± 0.025

GGAGACCUAACUAUACUUCCUACUACCUCA
pre-steady-state target cleavage rate [1]: 0.054 ± 0.011

GGAGACCUAUCAAUAGAACCUACUACCUCA
pre-steady-state target cleavage rate [1]: 0.0159 ± 0.0039

GGAGACCUUACUAUACUUGCUACUACCUCA
pre-steady-state target cleavage rate [1]: 0.0548 ± 0.0062

GGAGACCUUACUAUAGAUCCUACUACCUCA
pre-steady-state target cleavage rate [1]: 0.204 ± 0.017

GGAGACCUAUGAAUACUACCUACUUCCUCA
pre-steady-state target cleavage rate [1]: 0.0037 ± 0.0024

GGAGUGGAUACUAUACUACCUUCUACCUCA
pre-steady-state target cleavage rate [1]: 0.0207 ± 0.0034

GGAGAGGUUAGUAUACAACCUACUACCUCA
pre-steady-state target cleavage rate [1]: 0.0314 ± 0.0096

GGAGACCUAUGAAUACAACCUACUACCUCCA
pre-steady-state target cleavage rate [1]: 0.0129 ± 0.0043

GGAGACCUAUGUAUACAACCUACUCACCUCA
pre-steady-state target cleavage rate [1]: 0.0823 ± 0.015

GGAGACCAUACAAUACAACCUACUACCACA
pre-steady-state target cleavage rate [1]: 0.177 ± 0.022

GGAGACCUAUCUAUACUACGUACUACCUCA
pre-steady-state target cleavage rate [1]: 0.013 ± 0.0024

GGAGACCUAUGAUUUCAUCCUACUACCUCA
pre-steady-state target cleavage rate [1]: 0.0038 ± 0.0025

GGAGUGGAUAGUAAACAACCUACUACCUCA
pre-steady-state target cleavage rate [1]: 0.0879 ± 0.0084

GGAGACCUAACUUAUACAACCUACUACCUCA
pre-steady-state target cleavage rate [1]: 0.0771 ± 0.019

GGAGACCUAUGUAUACAACGUAGUACCUCA
pre-steady-state target cleavage rate [1]: 0.0032 ± 0.0023

GGAGACCAUACUAAACAUCCUACUACCUCA
pre-steady-state target cleavage rate [1]: 0.272 ± 0.022

GGAGACCUAUGUAUACAACGUACAACCUCA
pre-steady-state target cleavage rate [1]: 0.00935 ± 0.0021

GGAGACCUAUGUAUACAACCUACUUCCACA
pre-steady-state target cleavage rate [1]: 0.0135 ± 0.0034

GGAGACCUAUCUAUACUACCAACUACCUCA
pre-steady-state target cleavage rate [1]: 0.00495 ± 0.0022

GGAGACCAUACUAAACAACCUACUACGUCA
pre-steady-state target cleavage rate [1]: 0.0881 ± 0.014

GGAGACCUAUGAUAUGUUCCUACUACACUCA
pre-steady-state target cleavage rate [1]: < 0.0001

GGAGACCUAACUAUACUUGCUACUACCUCA
pre-steady-state target cleavage rate [1]: 0.0149 ± 0.0044

GGAGAGGAUACUAUACAAGGAACUACCUCA
pre-steady-state target cleavage rate [1]: 0.00442 ± 0.002

GGAGACGAUAUAUACAACCUACUACCUCA
pre-steady-state target cleavage rate [1]: 0.154 ± 0.011
pre-steady-state target cleavage rate [2]: 0.00621 ± 0.0041

GGAGACGAUACUAUACUACCUACUUCCUCA
pre-steady-state target cleavage rate [1]: 0.101 ± 0.016
pre-steady-state target cleavage rate [2]: 0.00224 ± 0.0016

GGAGAGGAUACUAUACAACCUACUAGCUCA
pre-steady-state target cleavage rate [1]: 0.0627 ± 0.012
pre-steady-state target cleavage rate [2]: 0.00484 ± 0.0019

GGAGACGAUACUAUACAACCUACAACCUCA
pre-steady-state target cleavage rate [1]: 0.142 ± 0.019
pre-steady-state target cleavage rate [2]: 0.00407 ± 0.0013

GGAGAGGAUACAUUACAACCUACUACCUCA
pre-steady-state target cleavage rate [1]: 0.148 ± 0.012
pre-steady-state target cleavage rate [2]: 0.007 ± 0.0035

GGAGAGGAUACUAUACAACCUACUACCUAA
pre-steady-state target cleavage rate [1]: 0.125 ± 0.011
pre-steady-state target cleavage rate [2]: 0.0131 ± 0.0058

GGAGACCUUACUAUACAAGCUACUAGCUCA
pre-steady-state target cleavage rate [1]: 0.0972 ± 0.02
pre-steady-state target cleavage rate [2]: 0.00451 ± 0.0043

GGAGUGGAUACAAUACAACCUACUACGUCA
pre-steady-state target cleavage rate [1]: 0.0406 ± 0.0063
pre-steady-state target cleavage rate [2]: 0.0038 ± 0.0016

GGAGACCUUACUAUACAACCGACUACCUCA
pre-steady-state target cleavage rate [1]: 0.00424 ± 0.0031
pre-steady-state target cleavage rate [2]: 0.00553 ± 0.0036

GGAGACGAUUCUAUACUACCUACUACCUCA
pre-steady-state target cleavage rate [1]: 0.213 ± 0.011
pre-steady-state target cleavage rate [2]: 0.00459 ± 0.0029

GGAGACCAUACUCAUACAACCUACUACCUCA
pre-steady-state target cleavage rate [1]: 0.119 ± 0.013
pre-steady-state target cleavage rate [2]: 0.0108 ± 0.0052

GGAGACGAUACUUUACAACCUACUACGUCA
pre-steady-state target cleavage rate [1]: 0.0766 ± 0.011
pre-steady-state target cleavage rate [2]: 0.00279 ± 0.0019

GGAGUGGAUACUCAUACAACCUACUACCUCA
pre-steady-state target cleavage rate [1]: 0.161 ± 0.012
pre-steady-state target cleavage rate [2]: 0.0153 ± 0.0069

GGAGUCGAUACUAAACAACCUACUACCUCA
pre-steady-state target cleavage rate [1]: 0.183 ± 0.015
pre-steady-state target cleavage rate [2]: 0.00865 ± 0.0048

GGAGACCUAUCUAUACAACCUACAACCUCA
pre-steady-state target cleavage rate [1]: 0.0886 ± 0.013
pre-steady-state target cleavage rate [2]: 0.00366 ± 0.0032

GGAGUGGAUACUAUACAACCUAUCUACCUCA
pre-steady-state target cleavage rate [1]: 0.113 ± 0.0078
pre-steady-state target cleavage rate [2]: 0.00584 ± 0.0027

GGAGACCAUACUAUACACCUACUACCUCA
pre-steady-state target cleavage rate [1]: 0.0288 ± 0.0078
pre-steady-state target cleavage rate [2]: 0.00694 ± 0.0042

GGAGUGGGAUACUAUACAACCUACUACCUCA
pre-steady-state target cleavage rate [1]: 0.204 ± 0.011
pre-steady-state target cleavage rate [2]: 0.143 ± 0.046

GGAGACGAUACUAUACAACCACUACCUCA
pre-steady-state target cleavage rate [1]: 0.00914 ± 0.0038
pre-steady-state target cleavage rate [2]: 0.00795 ± 0.0036

GGAGACCUUACUAUACAACCUACUACCUCA [g2:g22:cont:t1A]
pre-steady-state target cleavage rate [1]: 0.165 ± 0.018
pre-steady-state target cleavage rate [2]: 0.0238 ± 0.0084

GGAGAGGAAACUAUACAACCUACUACCUCA
pre-steady-state target cleavage rate [1]: 0.222 ± 0.026
pre-steady-state target cleavage rate [2]: 0.00596 ± 0.0036

GGAGUGGAUACUAAACAACCUACAACCUCA
pre-steady-state target cleavage rate [1]: 0.0728 ± 0.009
pre-steady-state target cleavage rate [2]: 0.00162 ± 0.0015
